Bioassay records deposited in PubChem by several laboratories.
aDG glyco act: alpha-DG glycosylation activation | activation, % at 10 µM | 0.22% of 360,000 active | Pro5-aDG cells, alpha-DG glycosylation AlphaScreen (IIH6); 0% Pro5, 100% B10-LARGE cell signal;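 active means activation of at least 8% versus controls, or a plate z-score of at least 8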;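 further: Pro5 are CHO cells carrying HIG-tagged alpha-DG that lacks glycosylation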
AI-2 QS mod: modulators of Vibrio harveyi AI-2 quorum sensing system; AID 2094; 0.4% of 300,000 active; activity change, % at 7.5 µM; Vibrio harveyi JMH597 AI-2 luminescence/OD600 ratio, 9 h; hits give low values; strain lacks LuxN and CqsS sensors; 0 = neutral-control median; in the data active means activity change below about -75%, passing the limit was not always enough; inconclusive means no clear call, values can overlap the other calls;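 further: luminescence divided by OD600 gain over 9 h not by final OD600 alone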
A1 inh: inhibitors of the anti-apoptotic protein A1, read as caspase activation. MEF A1-2A-BIM cells, Caspase-Glo 3/7 luminescence, 3 h; percent of clofoctol response, vehicle zero. caspase activation, % (no concentration beside the values). 0.066% of 330,000 active. AID 2462;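 active means over half of replicate activation scores above 10%, or exactly half above 10 with the replicate mean above 10; inconclusive means replicate mean below 10 yet half the replicates above 10; inactive means over half of replicates below 10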
SUMO Mot1 rescue: SUMOylation pathway inhibition by Mot1-301 growth rescue. S. cerevisiae Mot1-301 growth rescue, ATP luminescence, 38.5C; percent above DMSO median, 100 means doubled. growth rescue, % at 18.8 µM. 1% of 320,000 active;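 active means every valid replicate shows activation above 250% relative to neutral control wells; inactive means the rest, any valid replicate at or below 250%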;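 further: OY570 slx delta 5 strain wells were the positive control but not used for scaling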
ARNT-TACC3 inh: disrupts binding between human ARNT and TACC3; Q9Y6A5; AlphaScreen His-ARNT PAS-B/GST-TACC3 binding, luminescence; TACC3 fragment carries E629A point mutation; inhibition, % at 9.99 µM; 0.66% of 390,000 active;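 active means mean inhibition of replicates at least 50% and at least half of replicates each reaching 50%; inconclusive means half or more replicates reach 50% but mean below 50%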;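 further: 0% = complete ARNT plus TACC3 wells and 100% = ARNT alone without TACC3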
* hit, by the source's call; ? = inconclusive; / = no result given; + = active, no number. Shown are actives, neighbours in structure and some others; about 1.8% of the full set was active somewhere.

SMILES	aDG glyco act	AI-2 QS mod	A1 inh	SUMO Mot1 rescue	ARNT-TACC3 inh
COc1ccc(NC(=O)COc2cccnc2[N+](=O)[O-])cc1OC	0	16	0	0	-1
N#Cc1ccccc1CSc1nnc(Cc2ccccc2)o1	0	-4	0	348*	-16
COc1ccccc1N1CCN(C(=O)CSc2nc3ncnc(N)c3[nH]2)CC1	0	8	-1	-18	-3
O=C(C[C@@H]1C=C[C@@H](NC(=O)c2ccncc2)[C@H](CO)O1)NCC1CCCCC1	/	/	/	/	0
Cc1ccc(S(=O)(=O)N2[C@@H](c3ccc(Cl)c(Cl)c3)C(C(=O)O)=C[C@H]2C(C)(C)C)cc1	0	/	0	312*	1
CN(C)c1ccc(/C=C(/C(=O)c2ccc(Cl)cc2Cl)n2cncn2)cc1	0	9	1	308*	5
CC1CCCCN1C(=O)N[C@@H](Cc1ccccc1)C(=O)O (stereo partly specified)	0	17	-1	24	-5
COc1ccc(S(=O)(=O)NC(C)(C)C)cc1-c1nnc2c3ccccc3c(C)nn12	0	3	-1	-17	-3
COc1ccc(N=Cc2ccccc2O)cc1	0	/	/	/	-1
COc1cccc(/C=N/Nc2ncnc(Cl)c2N)c1O	1	-82*	-4	-14	59*
CCCCCCOc1ccc(/C(C)=N/NC2=NCCN2)cc1	0	25	0	-21	17
CC(Oc1ccc2ccc(=O)oc2c1)C(=O)NCC1CCC(C(=O)O)CC1 (stereo unspecified)	4	1	1	-8	-7
CCOc1ccc(OCC(=O)N(CCC2=CCCCC2)c2c(N)n(Cc3ccccc3)c(=O)[nH]c2=O)cc1	0	8	60*	/	-4
Nc1ncnc(Nc2cccc(F)c2)n1	0	5	1	2	-7
O=C(NCCCO)c1ccc2nc(-c3ccco3)c(-c3ccco3)nc2c1	1	/	/	/	47*
CN(Cc1ccccc1)S(=O)(=O)c1ccc(OCC(=O)NCc2ccccn2)cc1	0	58	0	-1	0
Cc1ccc(C)c(NC(=O)c2ccccc2C(=O)c2ccccc2)c1	1	22	1	715*	/
Cc1ccc(NC2=CC(=O)C(=O)c3ccccc32)c(C)c1	6.5*	/	0	-15	16
CC(C(=O)NC1CCCCCC1)N(c1ccccc1)S(C)(=O)=O (stereo unspecified)	0	19	?	-18	-1
COc1cc(/C=C2/C(=N)N3C=CSC3=NC2=O)ccc1OCCCOc1cc(C)ccc1C	0	38	8.5*	-7	6
O=C(Oc1c(CN2CCOCC2)cc(Cl)c2cccnc12)c1ccccc1Cl	0	51	0	2	71*
Cc1ccc(OCC(=O)NCCNC(=O)COc2ccc(C)cc2)cc1	0	11	0	123	-3
c1ccc(CSc2ccc(-c3ccco3)nn2)cc1	0	-77*	1	/	-5
CCOc1ccc(/C=N/NC(=O)C2(O)c3ccccc3-c3ccccc32)cc1	0	8	1	-21	-2
Cc1cc(NC(=O)CSc2nnc(CNC(=O)c3ccc(C(C)(C)C)cc3)o2)no1	0	9	0	-8	47*
SMILES	aDG glyco act	AI-2 QS mod	A1 inh	SUMO Mot1 rescue	ARNT-TACC3 inh
C/C(=N\NC(=O)c1ccccc1Cl)c1ccccn1	0	4	-1	14	67*
COc1cc([N+](=O)[O-])cc(/C=N/NC(=O)c2ccc(NC(=O)c3ccc(C)cc3)cc2)c1O	0	27	/	/	-4
O=C(COC(=O)c1ccccc1SCC(=O)N1CCCC1)NC1CCS(=O)(=O)C1 (stereo unspecified)	0	24	0	-25	-1
CC(Oc1ccc2cc(-c3ccccc3)c(=O)oc2c1)C(=O)NCC1CCC(C(=O)O)CC1 (stereo unspecified)	0	12	-2	743*	11
Cc1nn(CC(=O)N2CCc3ccccc3C2)c(C)c1[N+](=O)[O-]	0	11	0	-1	2
Nc1ccccc1-n1cccc1	0	12	0	315*	-11
O=C(NCCc1ccccc1)c1ccccc1C(F)(F)F	0	/	/	/	/
COCCN(CC(=O)NC1CCCCC1)C(=O)/C=C/C(=O)c1ccc(OC)cc1O	0	29	/	/	-10
O=C1C(N2CCOCC2)=C(n2nnc3ccccc32)C(=O)c2ccccc21	2	31	2	-59	45*
CCOc1ccccc1NC(=S)Nc1ccc2cn[nH]c2c1	0	10	/	/	+
Cc1ccc2c(c1)c1c(n2CC(O)CN2CCOCC2)CCCC1 (stereo unspecified)	/	-4	1	-4	/
O=C(O)c1cc(-c2ccc(/C=N/Nc3ccc(Cl)cc3)o2)ccc1Cl	0	-1	-1	304*	-6
S=C(NCc1ccc(Cl)cc1Cl)NC1CCCCC1	0	-66	0	645*	-8
O=C(c1ccc2c(c1)N(Cc1ccccc1)CCS2)N1CCOCC1	0	22	0	13	-1
OCCN(CCO)CC(O)Cn1c2ccccc2c2ccccc21 (stereo unspecified)	0	37	0	13	-6
O=C1c2c(O)ccc(O)c2C(=O)c2c(NCCNCCO)ccc(NCCNCCO)c21	-1	/	0	-33	65*
CC1CC(C)CN(C(=O)COC(=O)c2ccc([N+](=O)[O-])o2)C1 (stereo unspecified)	0	/	0	1	-1
COc1cccc(CCNC(=O)CC2C(=O)NCCN2CC(C)(C)C)c1 (stereo unspecified)	0	17	1	551*	6
Cc1cc([N+](=O)[O-])cc(/C=N\NC(=O)C2COc3ccccc3O2)c1O (stereo unspecified)	0	-16	-4	-16	43*
O=S(=O)(NCc1ccccc1)NCc1ccccc1F	0	-1	0	-8	/
CCn1c(=O)cc(OCC(=O)N2CCN(C(=O)c3ccco3)CC2)c2ccccc21	0	7	0	707*	/
Cc1ccsc1/C=N/Nc1ncnc2nc[nH]c12	0	10	-1	-21	58*
COc1ccc(S(=O)(=O)Nc2ccc3c(c2)C(=O)N([C@H](C)CO)C[C@@H](C)[C@@H](CN(C)C(=O)CCCN(C)C)OCCCC[C@@H](C)O3)cc1	/	/	/	/	-6
Cc1ccn2c(Nc3ccccc3)c(-c3ccccn3)nc2c1	2	19	0	-21	43
COc1cccc(C2c3c(oc4ccccc4c3=O)C(=O)N2Cc2ccco2)c1 (stereo unspecified)	0	24	0	143	47*
O=S(=O)(Nc1cccc2cccnc12)c1ccc(S(=O)(=O)N2CCCC2)cc1	1	40	0	-19	67*
CCOC(=O)c1cnc(-n2[nH]c(C)c(Cc3ccccc3)c2=O)[nH]c1=O	-1	11	0	15	75*
C/C(=N\NC(=O)c1cccc(Br)c1)c1ccccn1	-1	10	0	13	45*
Cc1ccc(S(=O)(=O)NNC(=O)CCC(=O)Nc2ccc(C)c(C)c2)cc1	0	21	1	350*	-2
